Results published in PubChem BioAssay.
For some of these results: Results with a measured potency or affinity are listed apart. The source made the active and inactive calls.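 How the source made its calls, unless noted: active means calcium signal ratio cut to more than 3 SD under the fully stimulated control mean yet still positive, in both repeats and the primary screen; inactive means the rest.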

Legend:
[1] = system: TRPC4 beta (transient receptor potential cation channel C4), mouse; assay: TRPC4 cation channel opening, retest – cell-based, Fluo4 calcium, HEK293 TRPC4beta/mu-opioid, duplicates, 10 µM, confirmation (AID 2426;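 active means fluorescence ratio normalized to control raised more than 50% in primary screen plus both repeat runs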); conditions: Fluo4 calcium fluorescence, at 10 µM; active compounds read high
[2] = system: transient receptor potential cation channel C4 beta (TRPC4), mouse; assay: TRPC4 cation channel opening, second retest – cell-based, second round, Fluo4, HEK293 TRPC4beta/mu-opioid, 1 µM, confirmation (AID 2461;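 active means primary screen active and over 50% activation in each of two duplicate runs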); conditions: Fluo4 calcium fluorescence, at 1 µM; active compounds read high
[3] = system: TRPC4 (transient receptor potential cation channel C4 beta), mouse; assay: potentiation of DAMGO EC20 TRPC4 response – cell-based, second round, Fluo-4, HEK293 TRPC4beta/mu-opioid, 1 µM, confirmation (AID 2554;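 active means primary screen hit whose fluorescence ratio, in both repeats, exceeds the weak agonist control mean by 3 SD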); conditions: DAMGO EC20, Fluo-4 calcium flux, at 1 µM; active compounds read high
[4] = system: TRPC4 beta (transient receptor potential cation channel C4), mouse; assay: potentiation of DAMGO EC20 TRPC4 response – cell-based, Fluo-4, HEK293 TRPC4beta/mu-opioid, confirmation (AID 2555;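 active means primary screen hit whose calcium fluorescence ratio, in both repeats, exceeds the weak agonist control mean by 3 SD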); conditions: DAMGO EC20, Fluo-4 calcium flux, at 10 µM; active compounds read high
[5] = molecular target: Short transient receptor potential channel 4 (Mus musculus) (UniProt Q9QUQ5); assay: blockers of DAMGO-evoked TRPC4 calcium flux – cell-based, Fluo4, HEK293 TRPC4beta/mu-opioid, confirmation (AID 2636;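 active means calcium signal cut by more than 3 SD below the full-agonist control yet still positive, in both repeats and the earlier primary screen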); conditions: at 10 µM; active compounds read high
[6] = molecular target: Short transient receptor potential channel 4 (Mus musculus) (UniProt Q9QUQ5); assay: blockers of DAMGO-evoked TRPC4 calcium flux – cell-based, second round, Fluo4, HEK293 TRPC4beta/mu-opioid, 1 µM, confirmation (AID 2637); conditions: at 1 µM; active compounds read high;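 on inhibition: percent of integrated ratio relative to wells lacking test compound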
[7] = molecular target: Short transient receptor potential channel 4 (Mus musculus) (UniProt Q9QUQ5); assay: calcium entry via TRPC4 opening agents – cell-based, HEK293 TRPC4/mu-opioid, Fluo-4 calcium, dose response (AID 434937;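 active means primary screen activator hit with a dose response curve and TRPC4 channel activation at any tested dose; inactive means no activation, no dose response, or not a primary hit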)
[8] = molecular target: Short transient receptor potential channel 4 (Mus musculus) (UniProt Q9QUQ5); assay: potentiation of DAMGO-evoked TRPC4 calcium signal – cell-based, HEK293 TRPC4/mu-opioid, Fluo-4 calcium, EC20 DAMGO, dose response (AID 434941;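 active means earlier screen potentiator hit that boosts the TRPC4 ion channel at some dose, with a dose response; inactive means no potentiation, no dose response, or not a prior hit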;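 further: calcium entry triggered by an EC20 dose of DAMGO at the co-expressed mu-opioid receptor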)
[9] = molecular target: Short transient receptor potential channel 4 (Mus musculus) (UniProt Q9QUQ5); assay: block of DAMGO-driven TRPC4 calcium entry – cell-based, HEK293 TRPC4/mu-opioid, Fluo-4 calcium, dose response (AID 434942;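 active means primary screen inhibitor hit that blocks the TRPC4 channel at some tested dose, yielding a dose curve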)
[10] = molecular target: Short transient receptor potential channel 6 (Mus musculus) (UniProt Q61143); assay: TRPC6 blockade by TRPC4 inhibitor hits – cell-based, HEK293, membrane potential dye, duplicate, selectivity assay for TRPC4 inhibitor project, confirmation (AID 434948;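 active means active in primary screen and both duplicates, each dropping signal beyond three positive-control SD with fluorescence still positive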); conditions: HEK293 TRPC6, membrane potential dye fluorescence, at 10 µM, stimulated with maximal-effect acetylcholine; active compounds read high
[11] = molecular target: Short transient receptor potential channel 6 (Mus musculus) (UniProt Q61143); assay: TRPC6 opening by TRPC4 activator hits – cell-based, HEK293, membrane potential dye, duplicate, selectivity assay for TRPC4 activator project, confirmation (AID 434950;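 active means membrane potential signal rise above negative control mean plus 3 SD in both duplicates, also active in the earlier TRPC4 screen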;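 on activation: 0% = buffer only wells and 100% = acetylcholine maximal-effect wells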); conditions: HEK293 TRPC6, membrane potential fluorescence, at 10 µM; activation: active compounds read high; outcome: activation
[12] = molecular target: Short transient receptor potential channel 6 (Mus musculus) (UniProt Q61143); assay: positive modulators of mouse TRPC6 channel – HEK293 cells, membrane potential dye, duplicate, selectivity assay for TRPC4 potentiator project, confirmation (AID 434952;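 active means compound raising the membrane signal above positive-control mean plus 3 SD in both repeats, and a primary screen hit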); conditions: HEK293 TRPC6, membrane potential dye fluorescence, at 10 µM, maximal acetylcholine added after compound; active compounds read high
[13] = molecular target: Short transient receptor potential channel 4 (Mus musculus) (UniProt Q9QUQ5); assay: calcium flux activators in TRPC4/5HT1a cells, counter-screen for TRPC4 activator project, cell-based, second counter screen, HEK293 TRPC4/5HT1a, Fluo-4 (AID 434977;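 active means calcium signal rise above buffer-control mean plus 5 SD in both duplicates, and also a hit in the primary screen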;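 on activation: plate controls were assay buffer for no effect and maximal serotonin response for full effect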); conditions: Fluo-4 calcium flux, at 10 µM; active compounds read high
[14] = serotonin-gated TRPC4 signal block – cell-based, second counter screen, HEK293 TRPC4/5HT1a, Fluo-4, counter-screen for TRPC4 inhibitor project, confirmation (AID 434978;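 active means primary screen active whose calcium signal fell more than 3 SD beyond the full-serotonin control mean in both duplicate plates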;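 on outcome: serotonin given first at submaximal then at maximal dose after compound preincubation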); conditions: Fluo-4 calcium flux, at 10 µM, serotonin added to trigger calcium flux; active compounds read high
[15] = system: TRPC4 (mouse), co-expressed with 5HT1a in HEK293; assay: enhancement of serotonin-evoked TRPC4 response – cell-based, second counter screen, HEK293 TRPC4/5HT1a, Fluo-4, counter-screen for TRPC4 potentiator project, confirmation (AID 434979;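 active means signal rise over 3 SD above mean of control wells given weak agonist, in both repeats and first screen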); conditions: Fluo-4 calcium flux, at 10 µM, serotonin added at its EC20 dose; active compounds read high
[16] = nonspecific calcium rise without TRPC4 – cell-based, HEK293 mu-opioid receptor line, counter-screen for TRPC4 activator project, confirmation (AID 449723;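 active means hit in primary screen, with calcium signal over 5 SD above buffer well mean in both duplicates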;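 further: counter screen cells carry the mu-opioid receptor alone and lack TRPC4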); conditions: HEK293 mu-opioid cells, Fluo-4 calcium fluorescence, at 10 µM; active compounds read high
[17] = nonspecific potentiation of DAMGO calcium response – cell-based, HEK293 mu-opioid receptor line, counter-screen for TRPC4 allosteric potentiator project, confirmation (AID 449724;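 active means calcium signal rise more than 3 SD above the low-dose agonist control mean, in both duplicate plates and the primary screen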); conditions: HEK293 mu-opioid receptor cells, Fluo-4 calcium flux, at 10 µM, compound added before EC20 DAMGO stimulus; active compounds read high

Sequence of Short transient receptor potential channel 4 (Mus musculus) (Q9QUQ5 whole entry, looked up): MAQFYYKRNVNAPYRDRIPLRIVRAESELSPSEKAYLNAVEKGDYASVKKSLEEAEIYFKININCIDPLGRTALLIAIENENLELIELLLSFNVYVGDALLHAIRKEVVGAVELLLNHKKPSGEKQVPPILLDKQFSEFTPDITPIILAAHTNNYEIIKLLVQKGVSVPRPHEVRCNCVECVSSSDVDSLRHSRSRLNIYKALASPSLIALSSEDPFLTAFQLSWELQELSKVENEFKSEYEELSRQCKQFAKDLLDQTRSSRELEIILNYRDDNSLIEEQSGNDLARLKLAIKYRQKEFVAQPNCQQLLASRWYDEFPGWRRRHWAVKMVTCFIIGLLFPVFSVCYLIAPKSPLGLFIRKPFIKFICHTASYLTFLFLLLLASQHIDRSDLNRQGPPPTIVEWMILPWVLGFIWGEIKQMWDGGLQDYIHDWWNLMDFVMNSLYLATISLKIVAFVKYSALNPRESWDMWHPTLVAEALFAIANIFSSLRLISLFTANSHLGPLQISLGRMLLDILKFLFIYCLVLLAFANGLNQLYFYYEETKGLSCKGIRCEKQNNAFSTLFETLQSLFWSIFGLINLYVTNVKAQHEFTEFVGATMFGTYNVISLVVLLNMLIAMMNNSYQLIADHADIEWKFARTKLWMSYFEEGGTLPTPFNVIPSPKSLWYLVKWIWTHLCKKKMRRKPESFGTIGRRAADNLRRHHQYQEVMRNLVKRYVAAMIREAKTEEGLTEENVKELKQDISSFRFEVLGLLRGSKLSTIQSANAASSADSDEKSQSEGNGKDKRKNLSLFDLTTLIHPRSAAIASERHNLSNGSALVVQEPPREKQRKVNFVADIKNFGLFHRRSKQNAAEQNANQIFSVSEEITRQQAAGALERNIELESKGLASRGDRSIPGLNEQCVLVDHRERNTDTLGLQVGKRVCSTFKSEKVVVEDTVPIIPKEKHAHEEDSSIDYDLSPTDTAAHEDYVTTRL
Sequence of Short transient receptor potential channel 6 (Mus musculus) (Q61143 whole entry, looked up): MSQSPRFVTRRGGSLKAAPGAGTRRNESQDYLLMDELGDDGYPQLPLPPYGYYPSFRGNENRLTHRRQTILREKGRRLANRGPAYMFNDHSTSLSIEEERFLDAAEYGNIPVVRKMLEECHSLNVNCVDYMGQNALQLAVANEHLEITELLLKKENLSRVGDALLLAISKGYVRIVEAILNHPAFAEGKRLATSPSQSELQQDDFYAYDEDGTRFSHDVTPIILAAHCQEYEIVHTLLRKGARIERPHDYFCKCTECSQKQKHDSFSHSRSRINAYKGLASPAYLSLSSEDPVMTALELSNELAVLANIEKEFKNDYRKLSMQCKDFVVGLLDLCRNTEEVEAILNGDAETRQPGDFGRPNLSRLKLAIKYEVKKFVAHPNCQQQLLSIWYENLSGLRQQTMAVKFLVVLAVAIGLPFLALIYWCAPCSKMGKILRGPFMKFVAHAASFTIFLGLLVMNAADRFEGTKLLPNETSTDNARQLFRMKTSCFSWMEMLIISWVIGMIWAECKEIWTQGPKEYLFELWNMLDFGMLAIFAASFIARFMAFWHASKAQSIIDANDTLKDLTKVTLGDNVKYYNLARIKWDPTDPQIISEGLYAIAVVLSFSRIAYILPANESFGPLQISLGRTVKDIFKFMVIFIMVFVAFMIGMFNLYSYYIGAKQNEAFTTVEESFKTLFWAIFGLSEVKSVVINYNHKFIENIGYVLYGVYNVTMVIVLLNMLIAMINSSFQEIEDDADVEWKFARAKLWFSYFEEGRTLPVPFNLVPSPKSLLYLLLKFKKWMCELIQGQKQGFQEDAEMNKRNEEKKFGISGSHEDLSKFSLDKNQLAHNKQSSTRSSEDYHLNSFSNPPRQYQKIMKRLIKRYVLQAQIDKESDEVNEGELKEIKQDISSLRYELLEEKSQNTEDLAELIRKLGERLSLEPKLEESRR

CCOC(=O)CCSc1nc(C)cc(C(F)(F)F)c1C#N
inactive: outcome [1] | outcome [2] | outcome [3] | outcome [4] | outcome [5] | outcome [6] | outcome [7] | outcome [8] | outcome [9] | outcome [10] | outcome [11] | outcome [12] | outcome [13] | outcome [14] | outcome [15] | outcome [16] | outcome [17]

CC(=O)c1ccc(N2CCN(c3ccc(S(=O)(=O)NCCCN(C)C)cc3[N+](=O)[O-])CC2)cc1
inactive: outcome [1] | outcome [2] | outcome [5] | outcome [6] | outcome [7] | outcome [8] | outcome [9] | outcome [10] | outcome [11] | outcome [12] | outcome [13] | outcome [14] | outcome [16] | outcome [17]
active: potentiation [3] 12% | potentiation [4] 19% | potentiation [15] 14.6%

O=[N+]([O-])c1cc(Cl)cc(/C=N/NC(=S)Nc2ccc(S(=O)(=O)N3CCOCC3)cc2)c1O
active: potentiation [4] 15% | potentiation [15] 10.1%
inactive: outcome [1] | outcome [2] | outcome [3] | outcome [5] | outcome [6] | outcome [7] | outcome [8] | outcome [9] | outcome [10] | outcome [11] | outcome [12] | outcome [13] | outcome [14] | outcome [16] | outcome [17]

COc1ccc(C(=O)CN2CCN(CCN3C(=O)c4cccc5cccc(c45)C3=O)CC2)cc1
active: potentiation [3] 21% | potentiation [4] 29% | potentiation [15] 18.9%
inactive: outcome [1] | outcome [2] | outcome [5] | outcome [6] | outcome [7] | outcome [8] | outcome [9] | outcome [10] | outcome [11] | outcome [12] | outcome [13] | outcome [14] | outcome [16] | outcome [17]

CN(C)CCCNc1nc(N)c([N+](=O)[O-])c(NCc2ccccc2)n1
inactive: outcome [1] | outcome [2] | outcome [3] | outcome [4] | outcome [5] | outcome [6] | outcome [7] | outcome [8] | outcome [9] | outcome [10] | outcome [11] | outcome [12] | outcome [13] | outcome [14] | outcome [15] | outcome [16] | outcome [17]

CC(=O)c1ccc(N2CCN(C(=O)C3CCN(S(=O)(=O)c4ccc5c(c4)CC(C)N5C(=O)C4CC4)CC3)CC2)cc1 (stereo not drawn)
inactive: outcome [1] | outcome [2] | outcome [3] | outcome [5] | outcome [6] | outcome [7] | outcome [8] | outcome [9] | outcome [10] | outcome [11] | outcome [12] | outcome [13] | outcome [14] | outcome [16] | outcome [17]
active: potentiation [4] 9% | potentiation [15] 14.8%

Cc1ccc(-n2c(C)cc(C)c(C#N)c2=O)cc1Cl
inactive: outcome [1] | outcome [2] | outcome [3] | outcome [4] | outcome [5] | outcome [6] | outcome [7] | outcome [8] | outcome [9] | outcome [10] | outcome [11] | outcome [12] | outcome [14] | outcome [15] | outcome [16] | outcome [17]
active: activation [13] 11.4%

O=C(C1CCN(S(=O)(=O)c2cccnc2)CC1)N1CCN(c2ccc(Cl)cc2)CC1
active: activation [11] 35.5% | activation [13] 29.8% | inhibition [14] 42.4%
inactive: outcome [1] | outcome [2] | outcome [3] | outcome [4] | outcome [5] | outcome [6] | outcome [7] | outcome [8] | outcome [9] | outcome [10] | outcome [12] | outcome [15] | outcome [16] | outcome [17]

CCOc1ccc(NS(=O)(=O)c2ccc(NC(=S)NC(=O)CC(C)C)cc2)cc1
inactive: outcome [1] | outcome [2] | outcome [3] | outcome [5] | outcome [6] | outcome [7] | outcome [8] | outcome [9] | outcome [10] | outcome [11] | outcome [12] | outcome [13] | outcome [14] | outcome [16] | outcome [17]
active: potentiation [4] 15% | potentiation [15] 6.51%

CC(C)CCOc1ccc(C(=O)NCC(c2ccco2)N(C)C)cc1 (stereo not drawn)
inactive: outcome [1] | outcome [2] | outcome [3] | outcome [4] | outcome [6] | outcome [7] | outcome [8] | outcome [9] | outcome [10] | outcome [11] | outcome [12] | outcome [13] | outcome [14] | outcome [15] | outcome [16] | outcome [17]
active: inhibition [5] 89%

CN(CC(=O)Nc1sc2c(c1C#N)CCCCC2)Cc1nc2ccccc2c(=O)[nH]1
inactive: outcome [1] | outcome [2] | outcome [3] | outcome [4] | outcome [5] | outcome [6] | outcome [7] | outcome [8] | outcome [9] | outcome [10] | outcome [11] | outcome [12] | outcome [13] | outcome [14] | outcome [15] | outcome [16] | outcome [17]

O=C(C1CCCN(Cc2cccc(Cl)c2)C1)N1CCCCC1 (stereo not drawn)
inactive: outcome [1] | outcome [2] | outcome [3] | outcome [4] | outcome [5] | outcome [6] | outcome [7] | outcome [8] | outcome [9] | outcome [10] | outcome [11] | outcome [12] | outcome [13] | outcome [14] | outcome [15] | outcome [16] | outcome [17]

COc1cc(S(=O)(=O)N2CCC(N3CCCCC3)CC2)ccc1-n1cnnn1
active: potentiation [3] 12% | potentiation [4] 8% | potentiation [15] 13.4%
inactive: outcome [1] | outcome [2] | outcome [5] | outcome [6] | outcome [7] | outcome [8] | outcome [9] | outcome [10] | outcome [11] | outcome [12] | outcome [13] | outcome [14] | outcome [16] | outcome [17]

Cn1c(=O)n(CCCO)c(=O)c2c1nc1n2CCCN1Cc1ccccc1
active: inhibition [5] 86% | inhibition [6] 46% | inhibition [14] 28.4%
inactive: outcome [1] | outcome [2] | outcome [3] | outcome [4] | outcome [7] | outcome [8] | outcome [9] | outcome [10] | outcome [11] | outcome [12] | outcome [13] | outcome [15] | outcome [16] | outcome [17]
